# According to the supplement of paper PMC8728848:
# The entries come from a sample that favours the strongest signals as a whole.
# B1: LcH (Lens culinaris), P02870 (protein)
# chain: TETTSFSITKFSPDQQNLIFQGDGYTGKEGLTLTKVSKETGGRALYSTPIHIWDRDTVNVANFVTNGSQVFRESPNGYNVADGFTFFIAPVDTKPQTGGGYLGVFYNGKEYDKTSQTVAVEFDTFYNAAWDPSNKERHIGIDVNSIKSVNTKSWNLQNGVTSYTLNEVVPLKDVVPEWVRIGFSATTGAEFAAQEVHSWSFNSQLGHTSKS
# B2: DC-SIGN (Canis lupus), XP_853402 (protein)
# chain: AGLCRPCPWKWELFQESCYFFSQTQNTWKESISACQNLRAQLVIINSTEEQKFLKSWNTRNNQRTWIGLSDHHNEGSWKWVDNTPLQLSFWKEGEPNNHGDEDCVELYSDGWNDNRCSTENFWICKKPSSPCPGPGLNDIFEAQKIEWHE
# Columns and labels:
# Assay in all cases: glycan array binding signal (z-score within array); higher = stronger binding
# Settings in all cases: glycan notation: IUPAC condensed, linker removed
# [1] = target: Fuc(a1-2)Gal(b1-3)[Fuc(a1-4)]GlcNAc(b1-2)Man(a1-3)[Fuc(a1-2)Gal(b1-3)[Fuc(a1-4)]GlcNAc(b1-2)Man(a1-6)]Man(b1-4)GlcNAc(b1-4)GlcNAc
# How it was run: (§1)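 The binding signal is a Z-score computed within each array. Data were drawn from 3228 arrays in the Consortium for Functional Glycomics database, restricted to those with a known protein sequence. Scores were averaged over arrays of the same protein sequence at different concentrations or buffers, and over linkers, and negative values can be taken as non-binding.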
# [2] = target: Fuc(a1-2)Gal(b1-4)GlcNAc(b1-3)Gal(b1-4)GlcNAc
# How it was run: as §1
# [3] = target: Fuc(a1-2)Gal6S(b1-4)Glc6S
# How it was run: as §1
# [4] = target: Fuc(a1-2)[GalNAc(a1-3)]Gal(b1-4)GlcNAc(b1-3)Gal(b1-4)GlcNAc(b1-3)Gal(b1-4)GlcNAc
# How it was run: as §1
# [5] = target: Fuc(a1-3)[Gal3S(b1-4)]Glc6S
# How it was run: as §1
# [6] = target: Fuc(a1-3)[Neu5Ac(a2-3)]Gal(b1-4)GlcNAc(b1-3)GalNAc
# How it was run: as §1
# [7] = target: Gal(b1-3)GalNAc(a1-3)[Fuc(a1-2)]Gal(b1-4)Glc
# How it was run: as §1
# [8] = target: Gal(b1-3)GalNAc(a1-3)[Fuc(a1-2)]Gal(b1-4)GlcNAc
# How it was run: as §1
# [9] = target: Gal(b1-3)GlcNAc(b1-2)Man(a1-3)[Gal(b1-3)GlcNAc(b1-2)Man(a1-6)]Man(b1-4)GlcNAc(b1-4)[Fuc(a1-6)]GlcNAc
# How it was run: as §1
# [10] = target: Gal(b1-3)GlcNAc(b1-3)Gal(b1-3)GlcNAc
# How it was run: as §1
# [11] = target: Gal(b1-4)GlcNAc(b1-2)Man(a1-3)[Gal(b1-4)GlcNAc(b1-2)Man(a1-6)]Man(b1-4)GlcNAc(b1-4)[Fuc(a1-6)]GlcNAc
# How it was run: as §1
# [12] = target: Gal(b1-4)GlcNAc(b1-3)[Gal(b1-4)GlcNAc(b1-6)]Gal(b1-4)GlcNAc
# How it was run: as §1
# [13] = target: Glc(a1-6)Glc(a1-6)Glc
# How it was run: as §1
# [14] = target: GlcA(b1-6)Gal
# How it was run: as §1
# [15] = target: GlcNAc(a1-6)Gal(b1-4)GlcNAc
# How it was run: as §1
# [16] = target: GlcNAc(b1-2)Man(a1-3)[GlcNAc(b1-2)Man(a1-6)]Man(b1-4)GlcNAc(b1-4)GlcNAc
# How it was run: as §1
# [17] = target: GlcNAc(b1-2)Man(a1-3)[GlcNAc(b1-2)Man(a1-6)]Man(b1-4)GlcNAc(b1-4)[Fuc(a1-6)]GlcNAc
# How it was run: as §1
# [18] = target: GlcNAc(b1-3)[GlcNAc(b1-4)][GlcNAc(b1-6)]GlcNAc
# How it was run: as §1
# [19] = target: GlcNAc(b1-3)[GlcNAc(b1-6)]GalNAc
# How it was run: as §1
# [20] = target: GlcNAc(b1-4)GlcNAc(b1-4)GlcNAc
# How it was run: as §1
# [21] = target: Man(a1-2)Man(a1-3)[Man(a1-2)Man(a1-6)]Man
# How it was run: as §1
# [22] = target: Man(a1-2)Man(a1-3)[Man(a1-2)Man(a1-6)]Man(a1-6)[Man(a1-2)Man(a1-2)Man(a1-3)]Man
# How it was run: as §1
# [23] = target: Neu5Ac(a2-3)Gal(b1-4)GlcNAc(b1-6)[Neu5Ac(a2-3)Gal(b1-3)]GalNAc
# How it was run: as §1
# [24] = target: Neu5Ac(a2-3)Gal(b1-4)[Fuc(a1-3)]GlcNAc(b1-3)Gal(b1-4)GlcNAc
# How it was run: as §1
# [25] = target: Neu5Ac(a2-3)GalNAc(b1-4)GlcNAc
# How it was run: as §1
# [26] = target: Neu5Ac(a2-6)Gal(b1-4)GlcNAc(b1-2)Man(a1-3)[Neu5Ac(a2-6)Gal(b1-4)GlcNAc(b1-2)Man(a1-6)]Man(b1-4)GlcNAc(b1-4)GlcNAc
# How it was run: as §1
# [27] = target: Neu5Ac(a2-6)Gal(b1-4)GlcNAc(b1-2)Man(a1-6)[Man(a1-3)]Man(b1-4)GlcNAc(b1-4)GlcNAc
# How it was run: as §1
# [28] = target: Neu5Ac(a2-8)Neu5Ac(a2-8)Neu5Ac(a2-3)Gal(b1-4)Glc
# How it was run: as §1
# [29] = target: Neu5Ac(b2-6)Gal(b1-4)GlcNAc
# How it was run: as §1
# [30] = target: Fuc(a1-2)[GalNAc(a1-3)]Gal(b1-4)GlcNAc
# How it was run: as §1
# [31] = target: Fuc(a1-3)GlcNAc
# How it was run: as §1
# [32] = target: Fuc(a1-3)[Gal(b1-4)]GlcNAc(b1-2)Man(a1-3)[Fuc(a1-3)[Gal(b1-4)]GlcNAc(b1-2)Man(a1-6)]Man(b1-4)GlcNAc(b1-4)GlcNAc
# How it was run: as §1
# [33] = target: Fuc(a1-3)[Gal(b1-4)]GlcNAc(b1-4)Gal(b1-4)[Fuc(a1-3)]GlcNAc
# How it was run: as §1
# [34] = target: Gal(a1-3)[Gal(a1-4)]Gal(b1-4)GlcNAc
# How it was run: as §1
# [35] = target: Gal(b1-2)Gal
# How it was run: as §1
# [36] = target: Gal(b1-3)GlcNAc(b1-3)Gal(b1-4)Glc
# How it was run: as §1
# [37] = target: Gal(b1-3)[Fuc(a1-4)]GlcNAc(b1-2)Man(a1-3)[Gal(b1-3)[Fuc(a1-4)]GlcNAc(b1-2)Man(a1-6)]Man(b1-4)GlcNAc(b1-4)[Fuc(a1-6)]GlcNAc
# How it was run: as §1
# [38] = target: Gal(b1-3)[Neu5Ac(a2-6)]GalNAc
# How it was run: as §1
# [39] = target: Gal(b1-4)GalNAc(b1-3)[Fuc(a1-2)]Gal(b1-4)GlcNAc
# How it was run: as §1
# [40] = target: Gal3S(b1-3)GlcNAc
# How it was run: as §1
# [41] = target: GlcNAc(a1-4)Gal(b1-3)GlcNAc
# How it was run: as §1
# [42] = target: GlcNAc(a1-4)Gal(b1-4)GlcNAc(b1-3)Gal(b1-4)GlcNAc(b1-3)Gal(b1-4)GlcNAc
# How it was run: as §1
# [43] = target: GlcNAc(a1-4)Gal(b1-4)GlcNAc(b1-3)Gal(b1-4)[Fuc(a1-3)]GlcNAc(b1-3)Gal(b1-4)[Fuc(a1-3)]GlcNAc
# How it was run: as §1
# [44] = target: GlcNAc(b1-3)[GlcNAc(b1-6)]Gal(b1-4)GlcNAc
# How it was run: as §1
# [45] = target: GlcNAc(b1-4)GlcNAc(b1-4)GlcNAc(b1-4)GlcNAc(b1-4)GlcNAc
# How it was run: as §1
# [46] = target: Man(a1-2)Man(a1-2)Man(a1-3)Man
# How it was run: as §1
# [47] = target: Man(a1-2)Man(a1-3)[Man(a1-2)Man(a1-6)]Man(a1-6)[Man(a1-2)Man(a1-2)Man(a1-3)]Man(b1-4)GlcNAc(b1-4)GlcNAc
# How it was run: as §1
# [48] = target: Man(a1-3)[Man(a1-6)]Man(a1-6)[Man(a1-2)Man(a1-3)]Man(b1-4)GlcNAc(b1-4)GlcNAc
# How it was run: as §1
# [49] = target: Man(a1-3)[Man(a1-6)]Man(a1-6)[Man(a1-3)]Man(b1-4)GlcNAc(b1-4)GlcNAc
# How it was run: as §1
# [50] = target: Neu5Ac(a2-3)Gal(b1-4)GlcNAc
# How it was run: as §1
# [51] = target: Neu5Ac(a2-3)Gal(b1-4)GlcNAc6S
# How it was run: as §1
# [52] = target: Neu5Ac(a2-3)Gal(b1-4)[Fuc(a1-3)]GlcNAc
# How it was run: as §1
# [53] = target: Neu5Ac(a2-3)Gal(b1-4)[Fuc(a1-3)]GlcNAc(b1-6)[Gal(b1-3)]GalNAc
# How it was run: as §1
# [54] = target: Neu5Ac(a2-3)[GalNAc(b1-4)]Gal(b1-4)GlcNAc
# How it was run: as §1
# [55] = target: Neu5Ac(a2-6)Gal(b1-4)GlcNAc(b1-2)Man(a1-3)[GlcNAc(b1-2)Man(b1-4)GlcNAc(b1-2)Man(a1-6)]Man(b1-4)GlcNAc(b1-4)GlcNAc
# How it was run: as §1
# [56] = target: Neu5Ac(a2-6)Gal(b1-4)GlcNAc6S
# How it was run: as §1
# [57] = target: Neu5Gc(a2-3)Gal(b1-4)Glc
# How it was run: as §1
binder,measurement,setting,value
B1,glycan array binding signal (z-score),[1],-0.091
same,glycan array binding signal (z-score),[2],-0.141
same,glycan array binding signal (z-score),[3],-0.104
same,glycan array binding signal (z-score),[4],-0.108
same,glycan array binding signal (z-score),[5],-0.119
same,glycan array binding signal (z-score),[6],-0.132
same,glycan array binding signal (z-score),[7],-0.147
same,glycan array binding signal (z-score),[8],-0.093
same,glycan array binding signal (z-score),[9],14.3
same,glycan array binding signal (z-score),[10],-0.142
same,glycan array binding signal (z-score),[11],9.53
same,glycan array binding signal (z-score),[12],-0.138
same,glycan array binding signal (z-score),[13],-0.098
same,glycan array binding signal (z-score),[14],-0.111
same,glycan array binding signal (z-score),[15],-0.102
same,glycan array binding signal (z-score),[16],1.2
same,glycan array binding signal (z-score),[17],6.22
same,glycan array binding signal (z-score),[18],-0.125
same,glycan array binding signal (z-score),[19],-0.082
same,glycan array binding signal (z-score),[20],-0.107
same,glycan array binding signal (z-score),[21],1.24
same,glycan array binding signal (z-score),[22],3.73
same,glycan array binding signal (z-score),[23],-0.129
same,glycan array binding signal (z-score),[24],-0.046
same,glycan array binding signal (z-score),[25],-0.118
same,glycan array binding signal (z-score),[26],-0.12
same,glycan array binding signal (z-score),[27],-0.124
same,glycan array binding signal (z-score),[28],-0.138
same,glycan array binding signal (z-score),[29],-0.111
B2,glycan array binding signal (z-score),[1],0.148
same,glycan array binding signal (z-score),[30],-0.137
same,glycan array binding signal (z-score),[31],0.009
same,glycan array binding signal (z-score),[32],-0.157
same,glycan array binding signal (z-score),[33],0.044
same,glycan array binding signal (z-score),[34],-0.15
same,glycan array binding signal (z-score),[35],-0.033
same,glycan array binding signal (z-score),[36],-0.172
same,glycan array binding signal (z-score),[37],5.73
same,glycan array binding signal (z-score),[38],-0.216
same,glycan array binding signal (z-score),[39],-0.176
same,glycan array binding signal (z-score),[40],-0.026
same,glycan array binding signal (z-score),[41],0.018
same,glycan array binding signal (z-score),[42],-0.272
same,glycan array binding signal (z-score),[43],1.73
same,glycan array binding signal (z-score),[15],-0.105
same,glycan array binding signal (z-score),[44],-0.336
same,glycan array binding signal (z-score),[45],-0.267
same,glycan array binding signal (z-score),[46],7.92
same,glycan array binding signal (z-score),[21],3.37
same,glycan array binding signal (z-score),[22],7.69
same,glycan array binding signal (z-score),[47],4.83
same,glycan array binding signal (z-score),[48],11.8
same,glycan array binding signal (z-score),[49],0.127
same,glycan array binding signal (z-score),[50],-0.217
same,glycan array binding signal (z-score),[51],-0.127
same,glycan array binding signal (z-score),[52],-0.257
same,glycan array binding signal (z-score),[53],-0.407
same,glycan array binding signal (z-score),[54],-0.085
same,glycan array binding signal (z-score),[55],-0.249
same,glycan array binding signal (z-score),[56],-0.341
same,glycan array binding signal (z-score),[29],-0.361
same,glycan array binding signal (z-score),[57],-0.065
